Results on nine compounds are retold here after PubChem BioAssay (NCI).

Structures are written as SMILES. The panel holds about 83,000 compounds, 20% with a hit somewhere; the sample as a whole holds those more often.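 For each line, cells grew in 96-well plates with the test compound present at a single concentration for 48 hours.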 Unmarked numbers belong to inactive results. Active and inactive are the calls of the source. Rule for the calls: active = growth percent below 10; inactive = the rest.

Some test systems named below: SR leukemia; RPMI-8226 leukemia; OVCAR-8 ovarian; OVCAR-5 ovarian; OVCAR-4 ovarian; SK-OV-3 ovarian; IGROV1 ovarian; OVCAR-3 ovarian; HS 578T breast; NCI/ADR-RES ovarian; T-47D breast; BT-549 breast; MDA-MB-435 melanoma; SW-620 colon; MCF7 breast; HCT-116 colon; HCC-2998 colon; KM12 colon.
Common to all, as to assay: NCI-60 one-dose screen, 48 h (100 = growth as untreated, 0 = no growth, -100 = all killed)
Conditions in all cases: 10 µM unless noted

With `CNC(=O)c1cc(N2CCc3cc(NC(=O)Nc4ccc(Cl)c(C(F)(F)F)c4)ccc32)ccn1`, the growth was 45.8% in the assay on SR leukemia; 33.6% in the assay with RPMI-8226 leukemia; 62.8% in the assay on OVCAR-8 ovarian; 106% in the assay with OVCAR-5 ovarian; 55.9% in the assay on OVCAR-4 ovarian; 86.6% in the assay with SK-OV-3 ovarian. The growth was 57.8% in the assay with IGROV1 ovarian; 51.9% with OVCAR-3 ovarian; 44.8% with HS 578T breast; 55% with NCI/ADR-RES ovarian; 49.2% in the assay with T-47D breast; 72.3% in the assay with BT-549 breast. The growth with MDA-MB-435 melanoma was 53.3%; with SW-620 colon, 88.2%; in the assay with MCF7 breast, 29.8%; with HCT-116 colon, 39.4%; with HCC-2998 colon it was 53.7%; in the assay with KM12 colon it was 17%.

On to `Cc1ccc(-n2cc(/C=N/NC(=O)c3nc(N)n[nH]3)c(-c3ccc(S(C)(=O)=O)cc3)n2)cc1`, for which the growth with SR leukemia was 79.3%; in the assay with RPMI-8226 leukemia it was 100%; in the assay with OVCAR-8 ovarian, 100%; in the assay on OVCAR-5 ovarian it was 105%; in the assay with OVCAR-4 ovarian it was 101%; with SK-OV-3 ovarian, 104%. Moreover, the growth was 98.4% in the assay on IGROV1 ovarian; 95.7% in the assay with OVCAR-3 ovarian; 108% in the assay on HS 578T breast; 100% in the assay with NCI/ADR-RES ovarian; 97.5% in the assay with T-47D breast; 101% in the assay on BT-549 breast. Further, the growth is 87.9% in the assay with MDA-MB-435 melanoma; 93.3% with SW-620 colon; 94.2% with MCF7 breast; 104% in the assay on HCT-116 colon; 115% with HCC-2998 colon; 105% with KM12 colon.

Regarding `O=c1[nH]c(Sc2sc3ccc(Cl)cc3c2CBr)nc(=S)[nH]1`, the growth is 7.03% (active) with SR leukemia; 24.2% in the assay with RPMI-8226 leukemia; 41.2% in the assay on OVCAR-8 ovarian; 49.3% in the assay with OVCAR-5 ovarian; 40.7% in the assay with OVCAR-4 ovarian; 18.4% in the assay with SK-OV-3 ovarian. The growth in the assay with IGROV1 ovarian is 4.63% (active); in the assay on OVCAR-3 ovarian it was 56%; in the assay on HS 578T breast it was 19.3%; with NCI/ADR-RES ovarian it was 65.3%; with T-47D breast, -0.0992% (active); in the assay on BT-549 breast, 48.5%. The growth was 15.1% with MDA-MB-435 melanoma; 40.4% with SW-620 colon; 15.2% in the assay with MCF7 breast; 38.6% in the assay with HCT-116 colon; 48.5% in the assay on HCC-2998 colon; 12.8% in the assay on KM12 colon.

`NC(=O)c1cccc(C#CCNC[C@H]2C[C@@H](n3ccc4c(Cl)ncnc43)[C@H](O)[C@@H]2O)c1`: the growth was 112% in the assay with SR leukemia; 110% in the assay on RPMI-8226 leukemia; 101% in the assay on OVCAR-8 ovarian; 98.4% in the assay on OVCAR-5 ovarian; 111% in the assay with OVCAR-4 ovarian; 105% in the assay on SK-OV-3 ovarian. Further, the growth was 101% in the assay with IGROV1 ovarian; 113% with OVCAR-3 ovarian; 101% in the assay on HS 578T breast; 106% with NCI/ADR-RES ovarian; 96.6% in the assay with T-47D breast; 102% in the assay with BT-549 breast. Further, the growth in the assay with MDA-MB-435 melanoma is -89.6% (active); in the assay with SW-620 colon, 104%; in the assay with MCF7 breast it was 96.5%; in the assay on HCT-116 colon, 104%; in the assay on HCC-2998 colon it was 107%; in the assay on KM12 colon, 106%.

`Cc1ccc2c(c1)C13C(=C2Br)CCCN1C(=O)c1ccccc13` (configuration not stated): the growth was 47.2% in the assay on SR leukemia; 80.4% in the assay on RPMI-8226 leukemia; 99.5% in the assay on OVCAR-8 ovarian; 96.6% in the assay on OVCAR-5 ovarian; 91.8% in the assay on OVCAR-4 ovarian; 96.2% with SK-OV-3 ovarian. Moreover, the growth in the assay on IGROV1 ovarian is 88.5%; with OVCAR-3 ovarian, 94.8%; in the assay on HS 578T breast, 94.3%; in the assay on NCI/ADR-RES ovarian, 88.4%; with T-47D breast, 86.8%; in the assay with BT-549 breast, 104%. Further, the growth with MDA-MB-435 melanoma is 54.8%; in the assay with SW-620 colon, 93.7%; with MCF7 breast, 74.3%; with HCT-116 colon, 96.5%; in the assay with HCC-2998 colon, 113%; with KM12 colon, 91.5%.

For `CC(C)(C)c1ccc(C(=O)Nc2sc3c(c2C(N)=O)CC/C(=N\O)C3)cc1`, the growth in the assay with SR leukemia is 6.35% (active); in the assay on RPMI-8226 leukemia it was -16.7% (active); with OVCAR-8 ovarian it was 15.8%; in the assay with OVCAR-5 ovarian it was 26.6%; with OVCAR-4 ovarian it was 10%; with SK-OV-3 ovarian, 35.1%. In addition, the growth is 27.6% in the assay on IGROV1 ovarian; 12.6% with OVCAR-3 ovarian; 38.7% in the assay with HS 578T breast; 11.7% with NCI/ADR-RES ovarian; 1.45% (active) in the assay on T-47D breast; 16.2% with BT-549 breast. Besides, the growth in the assay with MDA-MB-435 melanoma is 13.6%; in the assay on SW-620 colon it was 17.6%; in the assay with MCF7 breast, 5.51% (active); with HCT-116 colon, 10.5%; with HCC-2998 colon it was 34.3%; in the assay on KM12 colon, 6.97% (active).

With `Nc1ncc(-c2ccc3ncnc(Nc4cccc(Cl)c4F)c3c2)cn1`, the growth in the assay on SR leukemia was 66.3%; with RPMI-8226 leukemia, 47.6%; with OVCAR-8 ovarian, 64.3%; in the assay with OVCAR-5 ovarian it was 47.8%; in the assay with OVCAR-4 ovarian it was 69.5%; in the assay with SK-OV-3 ovarian, 0% (active). For the same compound, the growth in the assay on IGROV1 ovarian is 11.4%; in the assay on OVCAR-3 ovarian it was 57.2%; in the assay with HS 578T breast, 35%; in the assay on NCI/ADR-RES ovarian it was 59.3%; in the assay with T-47D breast it was 23.8%; in the assay on BT-549 breast it was 61.3%. Besides, the growth is 80.4% in the assay on MDA-MB-435 melanoma; 91.1% in the assay on SW-620 colon; 38.2% in the assay with MCF7 breast; 96.4% in the assay on HCT-116 colon; 56.5% in the assay with HCC-2998 colon; 89.6% in the assay on KM12 colon.

For `COc1ccccc1N1CCN(C2=CC(=O)C(C)=C(C)C2=O)CC1`, the growth is 119% in the assay on SR leukemia; 101% in the assay on RPMI-8226 leukemia; 100% with OVCAR-8 ovarian; 107% with OVCAR-5 ovarian; 93.2% in the assay on OVCAR-4 ovarian; 109% in the assay on SK-OV-3 ovarian. Further, the growth in the assay with IGROV1 ovarian is 112%; with OVCAR-3 ovarian, 110%; in the assay with HS 578T breast it was 103%; with NCI/ADR-RES ovarian, 98.6%; in the assay with T-47D breast, 91.1%; in the assay on BT-549 breast it was 104%. Further, the growth with MDA-MB-435 melanoma was 106%; in the assay on SW-620 colon, 105%; in the assay on MCF7 breast, 83.5%; with HCT-116 colon it was 106%; in the assay with HCC-2998 colon, 110%; in the assay on KM12 colon, 105%.

Regarding `C=CCn1c(SCC(=O)Nc2ccc(C(=O)/C=C/c3cc(OC)c(OC)c(OC)c3)cc2)nnc1-c1c[nH]c2ccccc12`, the growth in the assay on SR leukemia is 1.35% (active); with RPMI-8226 leukemia it was -35.2% (active); in the assay on OVCAR-8 ovarian, 37.8%; with OVCAR-5 ovarian, 32.1%; in the assay with OVCAR-4 ovarian it was 59.4%; in the assay with SK-OV-3 ovarian, 75.3%. The growth was -26% (active) in the assay with IGROV1 ovarian; 6.15% (active) in the assay with OVCAR-3 ovarian; 38.8% with HS 578T breast; 88.9% in the assay on NCI/ADR-RES ovarian; 49% in the assay with T-47D breast; 47.2% in the assay on BT-549 breast. For the same compound, the growth with MDA-MB-435 melanoma is 5.25% (active); in the assay with SW-620 colon, -0.994% (active); in the assay with MCF7 breast, -30.8% (active); in the assay on HCT-116 colon, -66.1% (active); with HCC-2998 colon, -28% (active); with KM12 colon it was 30.4%.
